This passage reports growth results from PubChem BioAssay (NCI).

Holding throughout (assay): NCI-60 one-dose screen, 48 h (100 = growth as untreated, 0 = no growth, -100 = all killed)
Conditions in all cases: 10 µM unless noted

In experiment [1] the test system is T-47D breast.
Experiment [2] has as its system BT-549 breast.
Experiment [3] concerns MDA-MB-435 melanoma.
The test system of experiment [4] is SW-620 colon.
Experiment [5] has as its system MCF7 breast.
Experiment [6] has as its system HCT-116 colon.
The test system of experiment [7] is HCC-2998 colon.
The test system of experiment [8] is KM12 colon.

This is part of a sample that, as a whole, favours compounds with a hit. Of some 83,000 tested, about 20% had one in any assay.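 Growth was measured after 48 h exposure to one concentration of compound in 96-well plates. Values under 10 count as active.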 Values without a mark were called inactive. Active and inactive are the calls of the source.

In the case of `CC1(C)CC[C@]2(C(N)=O)CC[C@]3(C)C(=CC[C@@H]4[C@@]5(C)C/C(=C/c6ccncc6)C(=O)C(C)(C)[C@@H]5CC[C@]43C)[C@@H]2C1`, the growth in experiment [1] is -24.8% [100 µM] (active); in experiment [2], -24.9% [100 µM] (active); in experiment [3], -56.3% [100 µM] (active); in experiment [4], -32.1% [100 µM] (active); in experiment [5], -36.6% [100 µM] (active); in experiment [6] it was -22.7% [100 µM] (active). The growth in experiment [7] was -50.4% [100 µM] (active); in experiment [8] it was -52.3% [100 µM] (active).

Take `Cc1cc(N2CCCCCC2)nc(N2CCN(CC(=O)Nc3ccc4c(ccn4Cc4ccccc4)c3)CC2)n1`: the growth in experiment [1] is 20.2%; in experiment [2] it was 59%; in experiment [3], 67.7%; in experiment [4], 63.2%; in experiment [5], 24.1%; in experiment [6] it was 32%. Besides, the growth in experiment [7] was 91.7%; in experiment [8], 35%.

As to `CC1(C)CC[C@]23CC[C@]4(C)[C@H](CC[C@@H]5[C@@]6(C)C/C(=C/c7ccncc7)C(=O)C(C)(C)[C@@H]6CC[C@]54C)[C@H]2[C@H]1OC3=O`, the growth is 62.6% [100 µM] in experiment [1]; 52.4% [100 µM] in experiment [2]; 78.7% [100 µM] in experiment [3]; 80.8% [100 µM] in experiment [4]; 70.1% [100 µM] in experiment [5]; 47.9% [100 µM] in experiment [6]. The values for the growth in experiment [7] and in experiment [8] were 78.2% [100 µM] and 81.3% [100 µM], respectively.

Take `O=c1cc(-c2ccccc2)oc2c(O)c(O)ccc12`: the growth is 68.2% in experiment [1]; 67.4% in experiment [2]; 68.8% in experiment [3]; 58% in experiment [4]; 60.9% in experiment [5]; 39% in experiment [6]. Further, the results for the growth in experiment [7] and in experiment [8] were 74.8% and 65.3%, respectively.

Take `Cc1cnc(N)nc1OCCNC(=O)c1cccc(-c2ccc(S(=O)(=O)Nc3ccc4c(c3)N(C(=O)C3CC3)CCC4)cc2)c1`: the growth was 36.9% in experiment [1]; 66.2% in experiment [2]; 78.8% in experiment [3]; 99.1% in experiment [4]; 77.2% in experiment [5]; 76.3% in experiment [6]. In addition, the growth was 77.4% in experiment [7] and 75.2% in experiment [8].

Consider `CC(C)OC(=O)Nc1cc(F)c(F)cc1F`, for which the growth is 104% in experiment [1]; 104% in experiment [2]; 103% in experiment [3]; 99.2% in experiment [4]; 94.3% in experiment [5]; 110% in experiment [6]. Further, the growth in experiment [7] and in experiment [8] was 101% throughout.

On to `O=C(COc1cccc(/C=C2\Oc3ccccc3C2=O)c1)c1ccc([N+](=O)[O-])cc1`, for which the growth is 51.6% in experiment [1]; 110% in experiment [2]; 116% in experiment [3]; 113% in experiment [4]; 50.7% in experiment [5]; 92.2% in experiment [6]. Moreover, the growth in experiment [7] was 96.8%; in experiment [8], 110%.

As to `C=C(C)[C@@H]1CC[C@]2(C)[C@H](CC=C3[C@@H]4[C@@H](C)[C@H](C)CC[C@]4(C(N)=O)CC[C@]32C)[C@@]1(C)CCC#N`, the growth in experiment [1] was 5.58% [100 µM] (active); in experiment [2], -25.4% [100 µM] (active); in experiment [3], 1.04% [100 µM] (active); in experiment [4], 7.86% [100 µM] (active); in experiment [5], 2.14% [100 µM] (active); in experiment [6] it was -43.8% [100 µM] (active). In addition, the growth in experiment [7] was -22.4% [100 µM] (active); in experiment [8], -46.4% [100 µM] (active).

For `CCCSc1nc(N)nc2nc[nH]c12`, the growth in experiment [1] is 97.6%; in experiment [2], 156%; in experiment [3] it was 117%; in experiment [4], 113%; in experiment [5] it was 104%; in experiment [6], 95.3%. Besides, the values for the growth in experiment [7] and in experiment [8] were 115% and 114%, respectively.

Consider `CCCCCCCCCN(CCCCCCCCC)C(C)C(=O)c1ccc2cc(Br)c3ccccc3c2c1` (configuration not stated), for which the growth in experiment [1] was 79.8%; in experiment [2] it was 101%; in experiment [3], 76.5%; in experiment [4], 67%; in experiment [5], 97.7%; in experiment [6] it was 73.5%. Moreover, the growth was 47.7% in experiment [7] and 81.4% in experiment [8].

On to `Cc1cccc([N+](=O)[O-])c1I`, for which the growth in experiment [1] was 104%; in experiment [2] it was 110%; in experiment [3] it was 103%; in experiment [4], 108%; in experiment [5] it was 114%; in experiment [6], 112%. Further, the results for the growth in experiment [7] and in experiment [8] were 101% and 112%, respectively.

Consider `O=S(=O)(c1ccc(N/N=C\c2ccccc2Cl)cc1)c1ccc(N/N=C/c2ccccc2Cl)cc1`, for which the growth in experiment [1] is 76.3%; in experiment [2], 78.6%; in experiment [3], 86.9%; in experiment [4], 87.6%; in experiment [5] it was 68%; in experiment [6], 80.8%. Besides, the growth in experiment [7] is 103%; in experiment [8], 69.9%.

Turning to `COc1cc(OC)c(/C=C/C(=O)c2c(N)cc(OC)cc2OC)c(OC)c1`, the growth in experiment [1] was 49.9%; in experiment [2], 19.3%; in experiment [3] it was -27.3% (active); in experiment [4], 15%; in experiment [5], 25%; in experiment [6] it was 14.8%. Also, the growth in experiment [7] is 29.4%; in experiment [8], 11.5%.

For `C=C(C)[C@@H]1CC[C@]2(C(=O)NCCNCCNCCN)CC[C@]3(C)[C@H](CC[C@@H]4[C@@]5(C)CCC(=O)C(C)(C)[C@@H]5CC[C@]43C)[C@@H]12`, the growth in experiment [1] is -4.36% [100 µM] (active); in experiment [2] it was 58.3% [100 µM]; in experiment [3], -49.9% [100 µM] (active); in experiment [4], -76.7% [100 µM] (active); in experiment [5], -58% [100 µM] (active); in experiment [6], -80.7% [100 µM] (active). The growth in experiment [7] is -90% [100 µM] (active); in experiment [8], -81.9% [100 µM] (active).
